Results taken from the supplement of paper PMC8975748.
Counter-ions that a name gives are not always drawn. ± gives the standard deviation of the averaged measurements.

How the values were obtained:
[1] = test system: Saccharomyces cerevisiae BY4741 SeMeCo community; experiment: mean cell size (pixel area) (pixels); higher = larger cells; settings: 10 µM; 24 h; SM minimal medium
Outline: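 A fluorescent Saccharomyces cerevisiae BY4741 community carrying four plasmids was used, with each plasmid complementing one auxotrophy and bearing a fluorescent marker. An overnight preculture at OD600 = 1.0 was diluted to OD600 = 0.3, and 70 µl went into 384-well plates acoustically predosed with drug (final 10 µM) in SM medium for 24 h. After paraformaldehyde fixation, cells were imaged by automated confocal microscopy and analysed in Harmony, giving the mean cell pixel area per well. Each value is the average of 3 replicates. Same SeMeCo high-content imaging drug screen: Selleck FDA-approved drugs at 10 µM, 24 h in SM medium, 384-well plates, 3 replicates.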

[2] = test system: Saccharomyces cerevisiae BY4741 SeMeCo community; experiment: z-score of prototroph abundance vs DMSO median; higher = larger share of this subpopulation than in DMSO controls; settings: 10 µM; 24 h; SM minimal medium; subpopulation (auxotrophy): Prototroph
Outline: (§1)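 Subpopulation abundance was reported as a z-score against the median of vehicle wells. The Saccharomyces cerevisiae BY4741 community, carrying four plasmids that each restored one auxotrophy and encoded a distinct fluorescent protein, was grown 24 h in minimal SM medium in 384-well plates holding library drugs at 10 µM final. Cells were paraformaldehyde-fixed and imaged by automated confocal microscopy, with single-auxotroph fluorescent strains used for thresholds and autofluorescence correction.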

[3] = test system: Saccharomyces cerevisiae BY4741 SeMeCo community; experiment: z-score of subpopulation abundance vs DMSO median, subpopulation auxotrophic for M; higher = larger share of this subpopulation than in DMSO controls; settings: 10 µM; 24 h; SM minimal medium; subpopulation (auxotrophy): M
Outline: as §1

[4] = test system: Saccharomyces cerevisiae BY4741 SeMeCo community; experiment: z-score of subpopulation abundance vs DMSO median, subpopulation auxotrophic for U; higher = larger share of this subpopulation than in DMSO controls; settings: 10 µM; 24 h; SM minimal medium; subpopulation (auxotrophy): U
Outline: as §1

[5] = test system: Saccharomyces cerevisiae BY4741 SeMeCo community; experiment: z-score of subpopulation abundance vs DMSO median, subpopulation auxotrophic for H; higher = larger share of this subpopulation than in DMSO controls; settings: 10 µM; 24 h; SM minimal medium; subpopulation (auxotrophy): H
Outline: as §1

[6] = test system: Saccharomyces cerevisiae BY4741 SeMeCo community; experiment: z-score of subpopulation abundance vs DMSO median, subpopulation auxotrophic for LU; higher = larger share of this subpopulation than in DMSO controls; settings: 10 µM; 24 h; SM minimal medium; subpopulation (auxotrophy): LU
Outline: as §1

[7] = test system: Saccharomyces cerevisiae BY4741 SeMeCo community; experiment: z-score of subpopulation abundance vs DMSO median, subpopulation auxotrophic for LM; higher = larger share of this subpopulation than in DMSO controls; settings: 10 µM; 24 h; SM minimal medium; subpopulation (auxotrophy): LM
Outline: as §1

[8] = test system: Saccharomyces cerevisiae BY4741 SeMeCo community; experiment: z-score of subpopulation abundance vs DMSO median, subpopulation auxotrophic for HM; higher = larger share of this subpopulation than in DMSO controls; settings: 10 µM; 24 h; SM minimal medium; subpopulation (auxotrophy): HM
Outline: as §1

[9] = test system: Saccharomyces cerevisiae BY4741 SeMeCo community; experiment: z-score of subpopulation abundance vs DMSO median, subpopulation auxotrophic for HU; higher = larger share of this subpopulation than in DMSO controls; settings: 10 µM; 24 h; SM minimal medium; subpopulation (auxotrophy): HU
Outline: as §1

[10] = test system: Saccharomyces cerevisiae BY4741 SeMeCo community; experiment: z-score of subpopulation abundance vs DMSO median, subpopulation auxotrophic for UM; higher = larger share of this subpopulation than in DMSO controls; settings: 10 µM; 24 h; SM minimal medium; subpopulation (auxotrophy): UM
Outline: as §1

[11] = test system: Saccharomyces cerevisiae BY4741 SeMeCo community; experiment: z-score of subpopulation abundance vs DMSO median, subpopulation auxotrophic for HL; higher = larger share of this subpopulation than in DMSO controls; settings: 10 µM; 24 h; SM minimal medium; subpopulation (auxotrophy): HL
Outline: as §1

[12] = test system: Saccharomyces cerevisiae BY4741 SeMeCo community; experiment: z-score of subpopulation abundance vs DMSO median, subpopulation auxotrophic for HLU; higher = larger share of this subpopulation than in DMSO controls; settings: 10 µM; 24 h; SM minimal medium; subpopulation (auxotrophy): HLU
Outline: as §1

[13] = test system: Saccharomyces cerevisiae BY4741 SeMeCo community; experiment: z-score of subpopulation abundance vs DMSO median, subpopulation auxotrophic for HLM; higher = larger share of this subpopulation than in DMSO controls; settings: 10 µM; 24 h; SM minimal medium; subpopulation (auxotrophy): HLM
Outline: as §1

[14] = test system: Saccharomyces cerevisiae BY4741 SeMeCo community; experiment: z-score of subpopulation abundance vs DMSO median, subpopulation auxotrophic for HUM; higher = larger share of this subpopulation than in DMSO controls; settings: 10 µM; 24 h; SM minimal medium; subpopulation (auxotrophy): HUM
Outline: as §1

[15] = test system: Saccharomyces cerevisiae BY4741 SeMeCo community; experiment: z-score of subpopulation abundance vs DMSO median, subpopulation auxotrophic for LUM; higher = larger share of this subpopulation than in DMSO controls; settings: 10 µM; 24 h; SM minimal medium; subpopulation (auxotrophy): LUM
Outline: as §1

[16] = test system: Saccharomyces cerevisiae BY4741 SeMeCo community; experiment: z-score of subpopulation abundance vs DMSO median, subpopulation auxotrophic for HLUM; higher = larger share of this subpopulation than in DMSO controls; settings: 10 µM; 24 h; SM minimal medium; subpopulation (auxotrophy): HLUM
Outline: as §1

[17] = test system: Saccharomyces cerevisiae BY4741 SeMeCo community; experiment: z-score of subpopulation abundance vs DMSO median, subpopulation auxotrophic for L; higher = larger share of this subpopulation than in DMSO controls; settings: 10 µM; 24 h; SM minimal medium; subpopulation (auxotrophy): L
Outline: as §1

SMILES	mean cell size [1]	z-score of prototroph abundance [2]	z-score of subpopulation abundance [3]	z-score of subpopulation abundance [4]	z-score of subpopulation abundance [5]	z-score of subpopulation abundance [6]	z-score of subpopulation abundance [7]	z-score of subpopulation abundance [8]	z-score of subpopulation abundance [9]	z-score of subpopulation abundance [10]	z-score of subpopulation abundance [11]	z-score of subpopulation abundance [12]	z-score of subpopulation abundance [13]	z-score of subpopulation abundance [14]	z-score of subpopulation abundance [15]	z-score of subpopulation abundance [16]	z-score of subpopulation abundance [17]
CCCC1CC(C(=O)NC(C(C)Cl)C2OC(SC)C(O)C(O)C2O)N(C)C1 (stereo not given) [Clindamycin alcoholate]	12.1 ± 0.19	-0.45	0.25	-0.8	0.65	-0.02	1.04	0.91	-0.93	-0.51	1.2	-0.02	0.08	0.14	0.51	-0.12	–
Nc1c(Br)cc(Br)cc1CN[C@H]1CC[C@H](O)CC1 [Ambroxol HCl]	12.1 ± 0.17	1.21	-0.93	-0.79	-0.09	-0.9	-0.43	-1.17	-1.1	-0.8	-0.86	-0.39	-0.5	-0.94	-1.08	-0.43	–
COc1ccc(NS(=O)(=O)c2ccc(N)cc2)nn1 [Sulfamethoxypyridazine]	12.2 ± 0.35	0.98	-0.66	0.12	-0.64	-0.73	-0.89	-0.15	-0.08	0.13	-1.05	-0.41	-1.06	–	-0.72	-0.55	–
CCN1CCCC1CNC(=O)c1cc(S(=O)(=O)CC)c(N)cc1OC (stereo not given) [Amisulpride]	12.4 ± 0.13	0.14	0.12	0.31	0.19	–	-0.1	-1.17	0.3	0.04	-0.73	-0.63	-0.87	-0.03	-0.21	-0.8	-0.08
COc1ccccc1N1CCN(CCCNc2cc(=O)n(C)c(=O)n2C)CC1 [Urapidil HCl]	–	-0.23	-0.32	1.09	-0.78	0.29	-0.25	-0.81	0.01	0	–	-0.11	–	-0.59	-0.71	-0.28	–
COc1ccnc(C[S+]([O-])c2nc3cc(OC(F)F)ccc3[nH]2)c1OC (stereo not given) [Pantoprazole sodium]	12.5 ± 0.28	-0.43	0.43	-0.3	0.86	-0.65	0	0.29	0.06	0.55	-0.43	-0.16	–	–	0	-0.49	–
CCC(C)C1OC2(CCC1C)CC1CC(CC=C(C)C(OC3CC(OC)C(OC4CC(OC)C(O)C(C)O4)C(C)O3)C(C)C=CC=C3COC4C(O)C(C)=CC(C(=O)O1)C34O)O2 (stereo not given) [Ivermectin]	–	-1.61	-0.12	0.12	1.41	-0.12	0.26	1.17	1.39	1.13	0.26	2.13	0.72	–	1.28	0.72	–
O=C(O)Cc1ccccc1Nc1c(Cl)cccc1Cl [Diclofenac Diethylamine]	12.66 ± 0.1	2.27	-0.07	-1.34	-1.31	–	-0.51	-0.49	-1.85	-1.81	–	-0.36	-0.26	-1.96	-1.21	0	0.07
CC1(C)S[C@@H]2[C@H](NC(=O)[C@H](N)c3ccc(O)cc3)C(=O)N2[C@H]1C(=O)O [Amoxicillin Sodium]	12.5 ± 0.31	0.37	0.97	-0.06	-0.8	-0.7	-1.17	-0.22	–	-0.03	-1.14	-0.65	–	-0.13	-0.05	-0.2	–
O=C(O)CCC(=O)c1ccc(-c2ccccc2)cc1 [Fenbufen]	12.8 ± 0.18	-0.31	0.67	0.32	–	–	0.1	-0.02	0.87	–	0.57	-0.12	0.59	0.23	-0.23	0.69	0.14
CN(C/C=C/C#CC(C)(C)C)Cc1cccc2ccccc12 [Terbinafine HCl]	12.27 ± 0.088	-0.62	1.09	1.03	-0.56	0.54	-0.74	-0.78	0.89	1.94	-0.47	-0.09	–	1.65	0.47	1	–
Nc1ccc(S(N)(=O)=O)cc1 [Sulfanilamide]	–	0.43	-0.87	0.22	-0.45	-0.14	-1.02	-0.8	-1.15	0.11	-1.05	-1.52	-0.21	–	–	-0.65	–
CC/C=C(\C(=O)N[C@@H]1C(=O)N2C(C(=O)OCOC(=O)C(C)(C)C)=C(COC(N)=O)CS[C@H]12)c1csc(N)n1 [Cefcapene Pivoxil Hydrochloride]	12.3 ± 0.31	-1.27	0.11	–	1.15	0.9	0.55	1.27	1	0.67	0.18	-0.22	0.64	–	0.63	0.1	–
NC(=O)N/N=C/c1ccc([N+](=O)[O-])o1 [Nitrofural]	12.84 ± 0.1	-0.16	1.2	-0.14	-0.29	–	-1.3	0.63	-0.42	0.54	0	-1.14	3.28	-0.73	-0.73	0.17	-0.82
